# Reference: PubChem BioAssay (NCI)
# This is part of a sample that, as a whole, favours compounds with a hit. Of some 83,000 tested, about 20% had one in any assay.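 Step 1: grow cells in 96-well plates. Step 2: add test compound at a single concentration. Step 3: incubate 48 h. Step 4: record percent growth.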 Values without a mark were called inactive. Calls of active or inactive are those of the source. The calls were made as follows: active = growth percent below 10; inactive = the rest.
# Test system: HL-60(TB) leukemia
# Assay: NCI-60 one-dose screen, 48 h (100 = growth as untreated, 0 = no growth, -100 = all killed)
# Conditions: 10 µM unless noted
row,Structure (SMILES),growth
1,O=S(=O)(NCCCNc1nccc(-c2c(-c3ccc(F)cc3)nc3sccn23)n1)c1ccc(F)cc1,35.5%
2,C#CCOc1ccc(C2=NN(CC3CC3)C3N=C(Cl)c4ncn(CC5CC5)c4N23)cc1OCC#C (stereo not given),99.1%
3,C=C1CC[C@@H]2[C@@](C)(CCC[C@]2(C)C(=O)O)[C@@H]1CC[C@H](CO)CCO,93.7%
4,CC(=O)c1nn(-c2ccccc2)/c(=N\N=C\c2coc3ccc(F)cc3c2=O)s1,105%
5,CN1C(=O)N(C)C2C1NN=c1s/c(=C\C=C\c3ccccc3)c(=O)n12 (stereo not given),17.1%
6,O=C1c2cccnc2C(=O)c2c1c(C(=O)OCCCN1CCOCC1)c1ccccn21,-3.63% (active)
7,COc1ccc2c(c1)oc1c(C)c3c(c(C)c12)C(=O)N(CCOS(C)(=O)=O)C3=O,93.6%
8,CCN1C(=O)N(CC)C2Nn3c(s/c(=C\c4cccc(F)c4)c3=O)=NC21 (stereo not given),38.6%
9,N#C/C(Sc1nc2sc3c(c2c(=O)n1Cc1ccccc1)CCCC3)=C1/SC=C(c2ccc(Cl)cc2)N1c1ccccc1,84.3%
10,Oc1ccc(C(c2ccc(O)cc2)c2ccc(Br)cn2)cc1,106%
11,CC(=O)Nc1ccc(-c2ccc3c(c2)NC(=O)/C3=C\c2ccc[nH]2)cc1,95.5%
12,Cc1nc(Nc2ccc(S(=O)(=O)Nc3cc(C)on3)cc2)c2ccccc2n1,101%
13,CCCCCC(=O)N(CCCC)CCCC,109%
14,COc1cc(OCc2cccc(-c3ccc(C(O)c4nccs4)cc3)c2C)cc(OC)c1C=O (stereo not given),43.5%
15,NC1=CSC2=N/C(=C\c3ccc(Cl)cc3)C(=O)N12,39.9%
16,CNCCCNc1nc2ccccc2c2c(=O)c3cc(OC)ccc3sc12,56.2%
17,Cc1ccc(CNc2c3ccccc3nc3cc(NC(=O)CCN4CCCC4)ccc23)cc1,-64.3% (active)
18,COC(=O)c1cc(-c2cc(OC)c(OC)c(OC)c2)[nH]c1N/N=C/c1c(Cl)cccc1Cl,134%
19,Cn1cc(-c2nonc2-c2cn(C)c3ccc(F)cc23)c2cc(F)ccc21,17.3%
20,O=c1c(F)cn(Cc2ccccc2CCl)c(=O)n1Cc1ccccc1CCl,-63.6% (active)

row,Structure (SMILES),growth
1,CCN(CC)CCOc1ccc(Nc2ncc3cc(-c4ccc(O)cc4)c(=O)n(C)c3n2)cc1,40.2%
2,COc1ccc(C2=NN(C=O)C(c3ccc(Oc4nc5c(c(=O)n(C)c(=O)n5C)n4C)c(OC)c3)C2)cc1 (stereo not given),90.3%
3,Cc1ccccc1N=C(N)Nc1ccccc1C (tested in a mixture with another compound),-25% (active)
4,COc1cc(/C=C\c2cc(OC)c(OC)c(OC)c2)cc(NC(=O)/C=C/c2cc(OC)c(OC)c(OC)c2)c1OC,-6.4% (active)
5,N#Cc1c(NN)n(C2OC(CO)C(O)C2O)c2ncnc(N)c12 (stereo not given),-52.1% (active)
6,COC(=O)[C@@]12OC[C@]34[C@H]([C@@H](O)[C@@H]1O)[C@@]1(C)[C@H](O)C(=O)C=C(C)[C@@H]1C[C@H]3OC(=O)C(OC(C)=O)[C@@H]24 (stereo not given in full),-59% (active)
7,COc1ccc(/C=C(/c2ccccc2)[N+](=O)[O-])c(OC)c1,0.521% (active)
8,CN(C)c1ccc(S(=O)(=O)O)cc1,128%
9,COc1ccc(C(=S)N2CCN(c3ccc(Cl)cc3)CC2)cc1,89.7%
10,O=C(NC1CC(F)C1)c1cc2cccnc2n1-c1ccc(Cl)c(Cl)c1 (stereo not given),97.2%
11,O=C1/C(=C/c2ccc([N+](=O)[O-])o2)Oc2ccc(Br)cc21,43.2%
12,N=C1c2nc3n(c2C(=O)c2nc4n(c21)CCCCC4)CCCCC3,103%
13,COC(=O)c1nc(-c2ccccc2)oc1S(=O)(=O)NCC(c1ccc(Cl)cc1)N1CCCCC1 (stereo not given),17.5%
14,O=C1c2c(O)cc(O)cc2-c2c(-c3ccc(O)cc3)oc3cc(O)cc1c23,17%
15,CC(=O)N1Cc2ccccc2C(C)Cc2cc(Cl)ccc21 (stereo not given),111%
16,COc1ccc(-c2nc3ccccn3c2/C=C/C(=O)c2cc(OC)c(OC)c(OC)c2)cc1OC,9.67% (active)
17,CCCCCN(CCCCC)C(C)C(O)c1ccc2cc(Cl)c3ccccc3c2c1 (stereo not given),105%
18,Cc1nc(Cl)cc(N(c2cc(Cl)nc(C)n2)c2ncc(C(=O)Nc3c(C)cccc3Cl)s2)n1,81.3%
19,Fc1ccccc1Nc1n[nH]c(=S)s1,112%
20,O=C(COc1cc(O)c2c(=O)cc(-c3ccccc3)oc2c1)Nc1ccccc1C(F)(F)F,55%
